Assay results published in the supplement of paper PMC6555819.

How the values were obtained:
Assay in all cases: PBM binding z-score (relative to random genomic background probes); higher = stronger binding; sequences stand for … in GC…GCGATTGACAGCGTAGAATGAAGG
[1] = tested on: FXR:RXRa (NR concentration 270 nM, RXRa partner concentration 90 nM)
In short: (§1)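 Custom Agilent 4×180K protein-binding microarrays carried double-stranded probes. Their 34-nt variable regions held direct-repeat seeds, single-nucleotide variants, half-site ablations and random human genomic background sequences. Arrays were incubated 1 h with ligand-free nuclear receptor dimers in PBS pH 7.4, 2% milk, 0.02% Triton X-100, 1 mM DTT, 0.2 mg/mL BSA and 0.4 mg/ml salmon testes DNA. Antibodies against each partner (one per run) detected binding, and scanned fluorescence was regression-normalized. Binding z-scores use random background probes as reference.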

[2] = tested on: LXRa:RXRa (NR concentration 270 nM, RXRa partner concentration 90 nM)
In short: as §1

[3] = tested on: LXRa homodimer (NR concentration 270 nM)
In short: as §1

[4] = tested on: LXRb:RXRa (NR concentration 270 nM, RXRa partner concentration 90 nM)
In short: as §1

[5] = tested on: LXRb homodimer (NR concentration 270 nM)
In short: as §1

[6] = tested on: PPARa:RXRa (NR concentration 270 nM, RXRa partner concentration 90 nM)
In short: as §1

[7] = tested on: PPARg:RXRa (NR concentration 180 nM, RXRa partner concentration 90 nM)
In short: as §1

[8] = tested on: PPARg:RXRa 270nM:90nM, anti-RXR (NR concentration 270 nM, RXRa partner concentration 90 nM)
In short: as §1

[9] = tested on: PPARg:RXRa 30nM:10nM, anti-RXR (NR concentration 30 nM, RXRa partner concentration 10 nM)
In short: as §1

[10] = tested on: PPARg:RXRa 90nM:30nM, anti-RXR (NR concentration 90 nM, RXRa partner concentration 30 nM)
In short: as §1

[11] = tested on: PPARg:RXRa DBDmut IVT, anti-RXR (DBD mutation: RXRa K156A/R161A, NR concentration 270 nM, RXRa partner concentration 90 nM)
In short: as §1

[12] = tested on: PPARg:RXRa IVT, anti-PPARg (NR concentration 270 nM, RXRa partner concentration 90 nM)
In short: as §1

[13] = tested on: PPARg DBDmut:RXRa IVT, anti-PPARg (DBD mutation: PPARg1 K132A/R137A, NR concentration 270 nM, RXRa partner concentration 90 nM)
In short: as §1

[14] = tested on: PPARg DBDmut IVT, anti-PPARg (DBD mutation: PPARg1 K132A/R137A, NR concentration 270 nM)
In short: as §1

[15] = tested on: PPARg homodimer (NR concentration 180 nM)
In short: as §1

[16] = tested on: PXR:RXRa (NR concentration 270 nM, RXRa partner concentration 90 nM)
In short: as §1

[17] = tested on: PXR homodimer (NR concentration 270 nM)
In short: as §1

[18] = tested on: RARa:RXR (NR concentration 270 nM, RXRa partner concentration 90 nM)
In short: as §1

[19] = tested on: RARa homodimer (NR concentration 270 nM)
In short: as §1

[20] = tested on: RARb:RXRa (NR concentration 270 nM, RXRa partner concentration 90 nM)
In short: as §1

| Sequence | PBM binding z-score [1] | PBM binding z-score [2] | PBM binding z-score [3] | PBM binding z-score [4] | PBM binding z-score [5] | PBM binding z-score [6] | PBM binding z-score [7] | PBM binding z-score [8] | PBM binding z-score [9] | PBM binding z-score [10] | PBM binding z-score [11] | PBM binding z-score [12] | PBM binding z-score [13] | PBM binding z-score [14] | PBM binding z-score [15] | PBM binding z-score [16] | PBM binding z-score [17] | PBM binding z-score [18] | PBM binding z-score [19] | PBM binding z-score [20] |
| --- | --- | --- | --- | --- | --- | --- | --- | --- | --- | --- | --- | --- | --- | --- | --- | --- | --- | --- | --- | --- |
| TAGCCTTGGTCATTCAGGGGCCAGTATAGAAAGC | -0.269 | -0.328 | -0.573 | 0.134 | -0.26 | 0.0582 | -0.0299 | -0.0721 | -0.509 | -0.279 | -0.687 | 0.278 | -0.367 | -0.339 | -0.308 | 0.0515 | -0.437 | 0.596 | -0.818 | 1.44 |
| TCTGCTAGGTCAACGATGGTCCGCTAATCTGCTA | 2.99 | 2.08 | -0.377 | 1.02 | -0.262 | 3 | 2.07 | 2.75 | 1.9 | 2.22 | 4.07 | 4 | -0.429 | 0.0666 | 0.694 | 0.998 | -0.847 | 1.91 | -0.449 | 3.91 |
| TCTAGTTGGTCAAAGGTCACAAACTCGAAATGCG | 4.94 | 5.27 | 3.15 | 5.16 | 1.49 | 6.4 | 10.9 | 9.72 | 9.69 | 10.3 | 3.16 | 5.98 | 1.2 | 1.06 | 3.78 | 5.56 | 1.54 | 6.79 | 3.07 | 4.77 |
| ACTTACGGTTCAACGAGGTTATAGCACGCGTATA | 2.96 | 3.15 | 1.07 | 2.64 | 0.606 | 3.49 | 1.09 | 1.32 | 0.521 | 1.03 | 0.149 | 0.712 | 1.36 | 1.61 | 1.64 | 4.06 | 6.85 | 3.55 | 0.973 | 1.59 |
| GCGACTGGGGCAAAGAAGGTTACCATAAGGTTGG | 1.24 | 0.788 | -0.0747 | 1.06 | -0.824 | 1.72 | 1.56 | 2.22 | 0.513 | 1.66 | 4.68 | 3.4 | -0.0271 | -0.382 | 0.618 | 1.11 | -0.136 | 1.22 | -0.528 | 1.59 |
| GCTGCTAGGTCAGGTTGGTCAGGTAACGGGTACG | 1.37 | 0.789 | -0.109 | 0.63 | 0.124 | 1.5 | 0.626 | 0.972 | -0.553 | 0.573 | 2.86 | 2.24 | -0.63 | -0.722 | 0.641 | 0.475 | -0.529 | 0.834 | -0.052 | 3.15 |
| TCTTGTAGATCCACAGGAGGTTAAGAAAGATCGA | 0.0862 | 1.26 | -0.232 | 1.08 | -0.363 | 1.05 | -0.0307 | 1.43 | 2.66 | 1.83 | 1.11 | 0.557 | 0.829 | 0.516 | -0.676 | 0.82 | -0.22 | 1.22 | 0.176 | 0.506 |
| GCTAGTTGGTCAGTAAAAGGTCACCCACCGGTCG | 3.38 | 4.1 | 4.23 | 3.6 | 0.649 | 4.11 | 2.48 | 4.29 | 2.04 | 3.67 | 0.689 | 2.81 | 0.204 | -0.0831 | 5.31 | 4.84 | 1.27 | 5.99 | 3.9 | 4.28 |
| TCTATTAGTTGATTAGAGCAACCGAAACAGCGGA | 0.47 | 0.476 | 0.0625 | 0.326 | 0.361 | 0.484 | -0.0852 | 1.56 | 3.21 | 2.38 | 1.66 | 0.345 | 0.782 | 0.622 | -0.0743 | 0.128 | -0.0101 | 0.143 | 0.166 | 0.00144 |
| GCATATAGGTAATACAAGGCGAAAGTCCGATTGT | 0.229 | 0.00213 | 0.175 | -0.106 | -0.482 | 0.752 | 0.874 | 0.503 | 0.39 | 0.229 | 4.13 | 2.28 | 0.423 | 0.106 | 0.176 | 0.00476 | -0.179 | 0.458 | -0.221 | -0.0161 |
| TCTTGTAGATCAACAGGAGGTGAAGAAAGATCGA | 0.155 | 0.134 | -0.343 | 0.298 | -0.585 | 0.798 | -0.0204 | 1.4 | 2.7 | 2.04 | 1.56 | 1.14 | -0.0745 | 1.41 | -0.39 | 0.179 | -0.438 | 0.154 | -0.0996 | 0.194 |
| CCGACTGGGGCAGAAAGATTACCATACCATCCGG | -0.557 | -0.807 | -0.423 | -0.639 | -1 | -0.291 | 0.958 | -0.112 | -0.469 | -0.456 | 1.53 | 0.903 | -0.59 | -1.13 | -0.627 | -0.737 | -0.227 | -0.36 | -0.0256 | 0.0416 |
| ATAGGTAGGTTACATCCGGGTCATTCAGGCTATG | 2.31 | 4.03 | 1.3 | 2.53 | 0.566 | 3.17 | 2.36 | 2.74 | 0.814 | 1.92 | 3.73 | 3.91 | 0.843 | 0.221 | 1.99 | 3.53 | 3.04 | 3.51 | 1.15 | 2.39 |
